From PubChem
The list is not random: actives were taken first. Their share in the collection is about 4.1%.
tim23-1 inh: inhibits growth of tim23-1 mutant yeast. S. cerevisiae tim23-1 growth, BacTiter-Glo luminescence, 24 h. inhibition, % at 20 µM. 1.3% of 330,000 active. AID 463212;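 active means growth inhibition of the mutant yeast at or above 50%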;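 further: temperature-sensitive mutant grown at 25 °C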
tim10-1 inh: inhibits growth of tim10-1 mutant yeast | 2.2% of 330,000 active | AID 463190 | S. cerevisiae tim10-1 ts strain growth, BacTiter-Glo, 24 h | inhibition, % at 20 µM;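 active means inhibition of at least 40%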;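 further: mutant grown at 25 °C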
NALP1 inh: blocks the NALP1 inflammasome reconstituted in yeast | S. cerevisiae NALP1/ASC/caspase-1 growth, X-gal OD620, 72 h | inhibition, % at 10 µM | 0.61% of 280,000 active | AID 2071; in the data active means inhibition mostly above about 24%, no sharp cut-off; inactive means mostly below about 32%
NALP3 yeast inh: blocks the NALP3 inflammasome reconstituted in yeast. Yeast reconstituted NLRP3/ASC/caspase-1, beta-gal luminescence, 24 h. inhibition, % at 10 µM. 0.39% of 330,000 active;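 active means inhibition of 50% or more; inactive means inhibition below 50%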
TIM10 inh: growth inhibitors of TIM10 yeast strain | AID 463195 | 1.4% of 330,000 active | inhibition, % at 10 µM | S. cerevisiae TIM10 strain growth, BacTiter-Glo luminescence, 24 h;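 active means inhibition of 40% or more at the single tested concentration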;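 further: wild-type TIM10 isogenic control strain grown at permissive 25 °C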
Each line names hits and unclear results; the compound was inactive in the other large screens; ! = not confirmed by another sample.

Cc1ccc(NC(=O)CN(C)C(=O)COc2cccc3ccc(C)nc23)cc1	none (no result: NALP1 inh)
Cc1c(Br)cccc1NC(=O)c1sccc1-n1cccc1	NALP1 inh 44
O=C(CNc1ccc2ccccc2c1)N/N=C/c1ccc(C(=O)O)cc1	none
COc1cccc(Oc2cn[nH]c2-c2ccc(OC)cc2O)c1	none
COc1ccc(-n2cc(CNCc3cccnc3)c(-c3cccc(F)c3)n2)cc1	none
CCCCCCCCCCCC(=O)NC(C(=O)O)C(O)c1ccccc1 (stereo not given)	NALP1 inh 26.7
Cc1ccc(OCc2cc(C(=O)NCc3ccc(OC(F)(F)F)cc3)no2)cn1	none
O=C(c1ccc(F)cc1)N1CCOCC1	NALP1 inh 26
CC1CCCN(CCCOc2ccc(Cl)cc2Br)C1 (stereo not given)	NALP1 inh 50
O=C(N/C(=C\c1ccc(Br)cc1)C(=O)N1CCCC1)c1cccs1	none
CC(C)C(C(=O)Nc1ccccc1)N1C(=O)c2ccccc2C1=O (stereo not given)	none
CCN(CC)c1ccc(NC(=O)COC(=O)c2cccs2)cc1	NALP1 inh 36
O=C(CNC(=O)c1ccccc1)N/N=C/c1cc(Br)ccc1O	none
CCCCOC(=O)Nc1nnc(CC)s1	NALP1 inh 43
O=C(c1ccc2oc(CCCc3ccccc3)nc2c1)N1CCCC1	none
CCOC(=O)/C=C1\Nc2ccccc2OC1=O	NALP1 inh 47
C/C(=N\NC(N)=S)C1(C)CCCCC1	none
CCOC(=O)N1CCN(c2ccccc2OC)CC1	none
CCCCNC(=O)CC(C(=O)N1CCc2ccccc21)n1ccnc1 (stereo not given)	none
CCC(C)(C)NC(=O)C(c1ccncc1)N(C(=O)c1sc(C)nc1C)c1ccc(C)cc1 (stereo not given)	none
CCn1ncc(C(=O)Nc2cccc(Cl)c2)c1C	NALP1 inh 45
O=C(CCC1COc2ccccc2O1)NC1CCCCC1 (stereo not given)	NALP1 inh 41
O=S(=O)(Nc1ccc(N2CCCCC2)cc1)c1cccs1	none
COc1ccc(CC(=O)OCC(=O)Nc2ccc(N3CCOCC3)cc2)cc1	none
COc1ccccc1-c1c(C(F)(F)F)oc2cc(OCC(=O)Nc3cc(C)ccc3C)ccc2c1=O	none
Cc1cc(=O)n2nc(N3CCCC(C(=O)NCc4ccccc4Cl)C3)sc2n1 (stereo not given)	none
Cc1ccccc1OCC(O)Cn1c(=N)n(CCN2CCOCC2)c2ccccc21 (stereo not given)	NALP1 inh 43!
CC1(C)N=C(SCC(=O)Nc2ccc(Cl)cc2)C(c2ccc(Cl)cc2)=N1	NALP1 inh 36
CCc1ccc(NC(=O)C2CCC(CNC(=O)[C@@H]3Cc4ccccc4CN3)CC2)cc1 (stereo not given in full)	NALP1 inh 34
COc1cc(S(=O)(=O)N2CCN(c3ccccc3)CC2)ccc1Cl	none
COC(=O)c1ccccc1NC(=O)CSc1nc(N)cc(N)n1	NALP1 inh 32
CSc1ccc(/C=C/C(=O)c2ccc(O)cc2)cc1	NALP1 inh 59
CCOC(=O)N1CCC(NC(=O)c2cccc3c2C(=O)N(Cc2cccnc2)C3)CC1	none
Cc1ccc(NC(=O)OCCN2CCN(Cc3ccccc3)CCC2=O)cc1	none
Cc1nc(C)c(/C(O)=C/c2nc3ccccc3oc2=O)s1	NALP1 inh 61
Cc1ccc(CNC(=O)/C=C/c2ccc(S(=O)(=O)N3CCOCC3)cc2)cc1	none
COc1cccc2cc(C(=O)NCc3ccc(Cl)cc3)c(=O)oc12	NALP1 inh 37
COc1ccccc1N1CC(C)(C)C(=O)N(C(=O)c2c(F)cccc2Cl)C1=S	none
COc1ccc(OC)c(NC(=O)C2CCN(S(=O)(=O)c3cccs3)CC2)c1	NALP1 inh 39
O=C(O)c1cc(N=Nc2c(O)ccc3ccccc23)cc(C(=O)O)c1	none (no result: tim23-1 inh, tim10-1 inh, NALP3 yeast inh, TIM10 inh)
Nc1nc(SCC(=O)c2cc3ccccc3o2)n[nH]1	NALP1 inh 21.5
CCCn1c(Nc2nc3ccccc3n2C)nc2ccccc21	NALP1 inh 30
COC(=O)c1ccc(N=Cc2c(C(F)(F)F)[nH][nH]c2=O)cc1	NALP1 inh 27.3
O=C(/C=C/c1cccs1)c1ccc([N+](=O)[O-])cc1	NALP1 inh 43
